Sm TGR block: qHTS Assay for the Inhibitors of Schistosoma Mansoni Peroxiredoxins; Potency, µM (titrated, usually from 114 µM), inactives show top-dose activity change, negative = inhibition, usual class: inhibitors; Schistosoma mansoni thioredoxin glutathione reductase (TGR), Q962Y6; actives 3% (n = 360,000); purified TGR, DTNB reduction, TNB absorbance 405 nm; AID 485364, 2010; note: potency is the fitted concentration of half-maximal effect; % is set by controls: 0 for no effect and ±100 for the full control effect; nearly all actives have a fitted effect of over 60% in size
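First, TGR (20 nM dispensed) and NADPH were mixed with compound. Second, a 15 min room-temperature incubation followed. Third, further NADPH and then DTNB were added to start the reaction. Finally, TNB absorbance was monitored kinetically.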
Shiga inhibitor: A qHTS for Small Molecule Inhibitors of Shiga Toxin; AID 2315, 2010; inhibition, % at 38.7 µM; actives 9.2% (n = 290,000); Vero cells, Shiga toxin protein synthesis inhibition reporter; in the data active = inhibition mostly above about 28%, no sharp cut-off; inactive = mostly below about 43%; note: 0% is about no effect
Tb PYK inh: qHTS of Trypanosoma Brucei Inhibitors; AID 624173, 2012; TbPYK enzyme, Kinase-Glo Plus ATP luminescence, 45 min; Potency, µM (series often up to 76.8 µM), inactives show at the highest dose activity, negative = inhibition, usual class: inhibitors; actives 0.12% (n = 410,000); pyruvate kinase (Trypanosoma brucei), Q57TT1; note: potency is the fitted concentration of half-maximal effect; % is set by controls: 0 for no effect and ±100 for the full control effect; nearly all actives have a fitted effect of over 50% in size
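In this concentration-response screen, enzyme-free wells defined baseline while DMSO plates tracked drift. Each reaction combined TbPYK, substrate, compound and 130 uM ADP for 45 min at room temperature. Kinase-Glo Plus luminescence gave the signal.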
LmPK inhibitor: qHTS Assay for Inhibitors of Leishmania Mexicana Pyruvate Kinase (LmPK). Q27686. purified LmPK, Kinase-Glo ATP luminescence, 1 h. Potency, µM (top dose mostly 57.5 µM), inactives show at the highest dose activity change, negative = inhibition, actives largely listed as inhibitors. actives 0.37% (n = 290,000); note: potency is the fitted concentration of half-maximal effect; % is set by controls: 0 for no effect and ±100 for the full control effect
Target sequence (Q27686 whole entry, looked up): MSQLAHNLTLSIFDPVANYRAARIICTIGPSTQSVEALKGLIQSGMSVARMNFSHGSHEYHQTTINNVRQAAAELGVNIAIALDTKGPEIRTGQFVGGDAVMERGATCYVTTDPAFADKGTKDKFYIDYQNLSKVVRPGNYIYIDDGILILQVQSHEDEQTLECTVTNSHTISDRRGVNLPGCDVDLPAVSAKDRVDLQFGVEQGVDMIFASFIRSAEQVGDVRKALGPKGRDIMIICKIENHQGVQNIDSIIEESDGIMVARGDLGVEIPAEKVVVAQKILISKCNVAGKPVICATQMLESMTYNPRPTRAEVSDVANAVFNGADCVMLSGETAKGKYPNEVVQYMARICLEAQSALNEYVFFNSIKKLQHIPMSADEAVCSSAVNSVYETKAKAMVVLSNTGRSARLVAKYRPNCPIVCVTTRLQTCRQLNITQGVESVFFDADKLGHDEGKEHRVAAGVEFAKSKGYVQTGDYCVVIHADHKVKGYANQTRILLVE
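Pyruvate kinase activity monitored as ATP production (luciferase luminescence). Conditions: 0.1 nM enzyme, 0.5 mM PEP, 0.1 mM ADP, 1 h, RT; normalized against uninhibited and no-enzyme wells.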
Cycloheximide cs: Cycloheximide Counterscreen for Small Molecule Inhibitors of Shiga Toxin | cell reporter, cycloheximide protein synthesis inhibition counterscreen | max response, % | actives 12% (n = 300,000); in the data active = max response mostly above about 13%, no sharp cut-off; inactive = mostly below about 14%; note: read at 38.3 µM for the half of the compounds with a filed dose; 0% is about no effect
Giardia FBPA inh: qHTS Assay for Inhibitors of Fructose-1,6-bisphosphate Aldolase from Giardia Lamblia | A8B2U2 | purified Giardia FBPA | Potency, µM (top dose mostly 59.6 µM), for inactives: at the top dose activity, negative = inhibition, actives largely listed as inhibitors | actives 0.71% (n = 290,000) | AID 2451, 2010; note: potency is the fitted concentration of half-maximal effect; % is set by controls: 0 for no effect and ±100 for the full control effect; nearly all actives have a fitted effect of over 55% in size
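Giardia FBPA (40 nM reagent) was preincubated 10 min at RT with compound (up to 57.5 uM final), then substrate plus GAPDH/TPI/NAD/arsenate coupling system with diaphorase/resazurin was added; resorufin fluorescence (525/598 nm) was read after 20 min.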
* hit, by the source's call; ? = inconclusive; · = no result shown; [ ] = another dose, or the depositor's remark. The full list was thinned out, with hits kept by preference. Unless noted, calls come from the whole dose curve; as a rule, active = well fitted curve in the direction sought with a large enough effect; inconclusive = small, poorly fitted or top-dose-only effect, or another doubt; inactive = no such curve, though single readings can be large; an effect the other way counts as inactive or inconclusive.

SMILES	Sm TGR block	Shiga inhibitor	Tb PYK inh	LmPK inhibitor	Cycloheximide cs	Giardia FBPA inh
Cc1ccc(C)c(Nc2nn3c(=O)c4ccc(C(=O)NCc5ccccc5)cc4nc3s2)c1	0%	·	1%	·	·	·
Cc1ccc(-c2nc3ccc(Cl)cn3c2Nc2ccc3c(c2)OCCO3)o1	28µM*	·	-5%	·	·	·
COc1ccc(S(=O)(=O)N2CCN(Cc3nc4ccc(C)cc4o3)CC2)cc1	0%	·	-7%	·	·	·
O=C(CSc1ccc2nnc(-c3ccccn3)n2n1)NCc1ccco1	40µM*	2	-8%	3%	-3	-21%
CN(C)CCNC(=O)CN1N=C(c2ccccc2)CCC1=O	-1%	·	-7%	·	·	·
COC(=O)[C@@]1(Cc2ccccc2)[C@H]2C(=O)N(C)C(=O)[C@H]2[C@H]2CN=C(SCC(=O)c3ccccc3)N21	·	·	-8%	·	·	·
Cn1cccc1/C=C1\SC(=O)N(c2ccc(O)cc2)C1=O	-13%	33*	3%	-2%	39*	2%
CCc1ccc(NC(=O)c2cc3ccccn3n2)cc1	0%	·	1%	·	·	·
Cc1cnc(CNc2cc(-c3ccccc3Cl)ncn2)cn1	·	·	·	·	·	-8%
COC(=O)c1ccc(Oc2nc3c(c(=O)n(C)c(=O)n3C)n2Cc2ccc(Cl)c(Cl)c2)cc1	-4%	·	-9%	·	·	·
Cc1ccc(C(c2c(C)n(C)n(-c3ccccc3)c2=O)c2c(C)n(C)n(-c3ccccc3)c2=O)s1	25µM*	25	1%	0%	1	4%
CC(C(=O)NCc1ccccc1)N1Cc2ccccc2C1=O (stereo not drawn)	3%	·	-7%	·	·	·
Cc1ccc(NC(=O)CN2C(=O)S/C(=C/c3ccc(-c4cc(C(=O)O)ccc4C)o3)C2=O)cc1C	-26%	-7	-17%	9%	-2	-15%
CCC(=O)Nc1ccc2oc(-c3ccccc3Br)nc2c1	-6%	122*	-4%	1%	49*	-2%
NC(=O)CSc1nnc(-c2ccc3c(c2)OCO3)o1	11%	75*	7%	-30%	28*	6%
COc1ccc(CNC(=O)CCCc2nnc3n(CCC(C)C)c(=O)c4sccc4n23)cc1	8%	·	-5%	·	·	·
COc1ccc(OCC(=O)Nc2ccc(C)cc2)cc1	-31%	60*	-1%	2%	26*	0%
Cc1ccc(C(=O)Nc2ccsc2C(=O)O)cc1	26%	52*	-1%	-13%	39*	0%
C=CC[N+]1([C@H]2C[C@H]3[C@@H]4CC[C@H]5C[C@H](O)[C@@H](N6CCOCC6)C[C@]5(C)[C@H]4CC[C@]3(C)[C@H]2OC(C)=O)CCCC1	·	·	-9%	·	·	·
CN(C)CCN1C(=O)c2oc3ccccc3c(=O)c2C1c1ccccc1 (stereo not drawn)	9%	2	·	-2%	3	0%
O=C(NC(NNc1ccc([N+](=O)[O-])cc1)(C(F)(F)F)C(F)(F)F)c1ccc(Cl)cc1	22µM*	-13	-23%	-10%	-3	-22%
O=C(Cc1c(F)cccc1Cl)NNC(=O)c1ccco1	·	·	6%	·	·	·
Cc1ccc(S(=O)(=O)N2CCN(C(=O)CN3C(=O)CNC3=O)CC2)cc1	-21%	·	-1%	·	·	·
CCCC(=O)Nc1ccc(NC(=O)c2ccccc2F)cn1	3%	24	-1%	-4%	16*	0%
Cc1cc2c(NC(=O)Nc3ccccc3)cccc2nn1	?	20	3%	4%	5	5µM*
SMILES	Sm TGR block	Shiga inhibitor	Tb PYK inh	LmPK inhibitor	Cycloheximide cs	Giardia FBPA inh
COCCNC(=O)c1ccc(CS(=O)(=O)c2ccccc2OC)o1	32µM*	-9	-1%	0%	-1	21%
O=C(N/N=C/c1c[nH]c2ccccc12)c1cccs1	-7%	94*	5%	0%	45*	-6%
Cc1ccc(C)c(-c2csc(-c3cccnc3)n2)c1	6%	·	-21%	1%	21*	-1%
CNc1nnc(-c2cccc(N(C)C)c2)s1	47%	122*	-11%	-5%	46*	-30%
Cc1cc(C)c2sc(NC(=O)C3=COCCO3)nc2c1	0%	120*	6%	-12%	60*	?
COc1ccc2oc(-c3ccc(C)c(NC(=O)Cc4ccc(Cl)cc4)c3)nc2c1	-11%	·	4%	·	·	·
